Assay outcomes from PubChem BioAssay.
Only some compounds are listed: those with a hit (about 7.9% of all), similar ones and a draw of the others.
HCMV antiviral – human cytomegalovirus inhibition; HFF cells, HCMV-luciferase reporter, 72 h; active compounds read low; activity change, negative = inhibition, % at 57.5 µM; 410,000 compounds, 4.5% hits; in the data active = activity change below about -60%; inconclusive = no clear call, values can overlap the other calls; inactive = above about -39%
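Screen run at 2 compound doses on HFFs infected with reporter HCMV, MOI 1 PFU/cell. Luciferase activity from cell lysates at 72 h post infection gave inhibition relative to buffer-only and Salinomycin wells.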
HCV inh – inhibitors of hepatitis C virus infection. Potency, µM (series often up to 41.8 µM), most hits filed as inhibitors. Huh7.5.1 HCVcc-Cre infection, luciferase reporter, 44 h. AID 651820. 340,000 compounds, 3.4% hits; active = well fitted inhibition curve with a large enough effect; inconclusive = small, poorly fitted or top-dose-only effect, or another doubt; inactive = no such curve, though single readings can be large or run the other way
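Reporter virus HCVcc-Cre (~0.5 moi) infects cells exposed to compound; seeding density 1,000 cells/well with 4 h settling beforehand. Luminescence, 15 sec read, taken 44 h post-infection following a 15 min RT substrate incubation.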
FMDV antiviral – blocks foot and mouth disease virus; FMDV antiviral cell-based qHTS; 410,000 compounds, 1.2% hits; Potency, µM (titrated, usually from 57.9 µM), usual class: inhibitors; AID 1159524; calls by dose curve; tested in HEK293T cells; also: read-out not given here; nearly all actives have a fitted effect of over 45% in size
Lassa entry inh – blocks Lassa virus binding to or entry into cells | Potency, µM (titrated, usually from 37.9 µM), usual class: inhibitors | 300,000 compounds, 1.2% hits | Lassa virus pseudotype entry inhibition, cell reporter; calls by dose curve; tested in HEK293 cells; also: nearly all actives have a fitted effect of over 50% in size
Marburg entry inh – inhibitors of Marburg virus binding or cell entry | Potency, µM (doses to about 37.8 µM), most hits filed as inhibitors | 300,000 compounds, 1.8% hits | AID 540276 | Marburg virus pseudotyped entry inhibition, cell reporter; calls by dose curve; tested in HEK293 cells
Each line names hits and unclear results; the compound was inactive in the other large screens.

COC(=O)c1cc2sc(Cl)cc2n1Cc1nc(-c2ccccc2F)oc1C	none (no result: HCV inh, Lassa entry inh)
C=CCc1ccc(OCC(O)CN2CCN(c3ccccc3OC)CC2)c(OC)c1 (stereo not given)	HCV inh inconclusive, FMDV antiviral inconclusive (no result: Lassa entry inh, Marburg entry inh)
COc1cc2ncnc(NCc3ccccc3)c2cc1OC	Marburg entry inh inconclusive
CCOc1ccc(S(=O)(=O)Nc2ccc3oc(C)c(C(=O)OC(C)C)c3c2)cc1	none (no result: HCV inh, Marburg entry inh)
CCCC(=O)NC(c1ccc(C(C)C)cc1)c1ccc2cccnc2c1O (stereo not given)	HCMV antiviral -98, HCV inh 1.8µM, Lassa entry inh 4.5µM, Marburg entry inh inconclusive
CC1CCc2sc3ncnc(N4CCOCC4)c3c2C1 (stereo not given)	HCMV antiviral inconclusive, HCV inh 10µM, FMDV antiviral inconclusive
O=C(NC(=S)NC1CCS(=O)(=O)C1)c1ccccc1 (stereo not given)	none (no result: Lassa entry inh, Marburg entry inh)
CC(=O)NC(c1ccco1)c1ccc2cccnc2c1O (stereo not given)	HCV inh 7.9µM, Lassa entry inh inconclusive, Marburg entry inh inconclusive (no result: HCMV antiviral)
COc1ccccc1OCCn1cc(/C=N/NC(N)=S)c2ccccc21	HCMV antiviral inconclusive, HCV inh 8.91µM, FMDV antiviral inconclusive (no result: Lassa entry inh, Marburg entry inh)
O=C(c1coc(=O)c(Br)c1)N1CCCc2ccccc21	HCMV antiviral -75.0
COc1ccc(C2c3cc4c(cc3OC(NNC(N)=O)C2C)OCO4)cc1 (stereo not given)	HCV inh inconclusive, Marburg entry inh inconclusive
Cn1cccc1/C=C1\Cc2ccccc2C1=O	HCV inh inconclusive (no result: Lassa entry inh, Marburg entry inh)
COc1ccc(C(=O)Nc2ccc3c(c2)N(C2CCCC2)C(=O)c2ccccc2S3)cc1OC	HCMV antiviral -70, Lassa entry inh 1.3µM (no result: HCV inh, Marburg entry inh)
COc1cccc(CN(C)CC(=O)Nc2cc3oc4ccccc4c3cc2OC)c1	HCV inh 15.8µM, Marburg entry inh inconclusive
Cc1ccc(C(C(=O)NC2CCCC2)N(Cc2ccc3c(c2)OCO3)C(=O)c2snc(C(N)=O)c2N)cc1 (stereo not given)	Marburg entry inh inconclusive
CN1CCN(c2nc3c(c(=O)[nH]c(=O)n3C)n2Cc2cccc(Br)c2)CC1	none (no result: Lassa entry inh, Marburg entry inh)
Nc1c(C(=O)NCCc2ccccc2)nnn1CC(=O)Nc1ccc(Cl)cc1	Lassa entry inh inconclusive (no result: HCV inh, Marburg entry inh)
C=CCn1c(SCC(=O)Nc2ccccc2F)nc2ccccc2c1=O	HCMV antiviral inconclusive (no result: Lassa entry inh, Marburg entry inh)
O=C(Nc1c(Cl)cccc1Cl)Oc1cccc2cccnc12	HCMV antiviral -98 (no result: HCV inh, Lassa entry inh, Marburg entry inh)
COc1ccc(Cl)cc1NC(=O)Cn1cc(S(=O)(=O)Cc2cccc(Cl)c2)c2ccccc21	HCMV antiviral inconclusive, Lassa entry inh inconclusive (no result: HCV inh, Marburg entry inh)
Cc1ccc(C2Nc3cc(C)c(C)cc3-n3c(-c4ccccc4)c4c(=O)n(C)c(=O)n(C)c4c32)o1 (stereo not given)	none (no result: HCV inh)
Oc1ccccc1/C=N/Nc1ncc(Br)cn1	HCMV antiviral -98, HCV inh inconclusive
CCOC(=O)c1cc(-c2ccccc2)n(-c2cccc(C(=O)Nc3ccc(OC)cc3)c2)c1C	HCMV antiviral active (no result: HCV inh, Marburg entry inh)
COC(CNC(=O)C1CCCN1C(=O)OCc1ccccc1)OC (stereo not given)	Marburg entry inh inconclusive
O=S(=O)(CCSc1nc2ccccc2o1)c1nc2ccccc2s1	HCV inh 11.2µM, FMDV antiviral 15.8µM, Lassa entry inh inconclusive, Marburg entry inh inconclusive
COC(=O)C1=C2CCO[C@@H]2[C@H]2[C@@H](C)[C@H](OC)c3ccccc3[C@H]12	Lassa entry inh inconclusive (no result: HCMV antiviral, HCV inh, FMDV antiviral)
C/C(=N/OCC(=O)NCCCCCCNC(=O)CO/N=C(/C)c1cccs1)c1cccs1	HCMV antiviral inconclusive, HCV inh 22µM, Lassa entry inh inconclusive, Marburg entry inh inconclusive
CCn1cc(C2=NOC(C(=O)Nc3cccc(C(C)=O)c3)C2)c(C)n1 (stereo not given)	HCMV antiviral -64.5, HCV inh 6.31µM, FMDV antiviral inconclusive
O=C(/C=C/c1ccccc1)NC(NC(=S)Nc1cccc(Cl)c1)C(Cl)(Cl)Cl (stereo not given)	HCMV antiviral -75, HCV inh inconclusive, Lassa entry inh 9.2µM, Marburg entry inh inconclusive
COCCCNCCCCSc1ccc(Cl)cc1	HCV inh 12.6µM, Lassa entry inh inconclusive, Marburg entry inh inconclusive
O=C(Nc1cc(F)ccc1F)C1COc2ccccc2C1 (stereo not given)	none (no result: HCV inh, Marburg entry inh)
COc1ccc2c(c1)OC[C@H]1[C@H]2N2C(=O)CN(Cc3ccc(C)cc3)C(=O)[C@@]2(C)[C@H]1c1ccccc1	HCV inh 11µM (no result: Lassa entry inh, Marburg entry inh)
O=C(CN(Cc1ccccc1)S(=O)(=O)c1ccccc1)N/N=C/c1ccc2c(c1)OCO2	HCV inh inconclusive, Lassa entry inh 7.3µM, Marburg entry inh inconclusive (no result: FMDV antiviral)
CCc1ccc2nc3nc(C)cc(C)c3c(N)c2c1	HCV inh inconclusive, Lassa entry inh inconclusive, Marburg entry inh inconclusive (no result: FMDV antiviral)
